From PubChem BioAssay AID588477 (NMMLSC, 2011)
Calls of active or inactive are those of the source.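 Rule for the calls: active = valid curve fit with half-effect dose at most 10 µM and total binding change across doses of 30 points or more; inactive = the rest.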

test system: Ras wt; experiment: inhibitors of Bodipy-GTP binding across eight GTPases, SAR follow-up, selectivity assay for Cdc42 probe extension project, biochemical, round 1 SAR, Mg buffer, multiplex flow cytometry (AID 588477); conditions: GST-GTPase beads; series mostly up to 100 µM; percent response (remaining binding): at the top concentration

Percent response (remaining binding), inactive:
O=C(C#Cc1ccccc1)c1cccc([N+](=O)[O-])c1 59.2%, NS(=O)(=O)c1ccc(N2N=C(c3ccccc3)CC2c2ccccc2)cc1 (stereo not drawn) 54.3%, COc1ccc(C2CC(c3ccccc3)=NN2c2ccc(S(N)(=O)=O)cc2)cc1 (stereo not drawn) -50.2%
